GDH-TPI counter-1: counter-screen for M. tuberculosis FBA inhibitors: GDH-TPI coupled enzymes | GDH-TPI coupled enzyme counterscreen, NADH absorbance | inhibition, % at 4.8 µM | 360,000 compounds, 1.2% hits; in the data active means inhibition above about 30%;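 further: 0% = DMSO wells and 100% = wells lacking the enzyme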
Mtb FBA inh: inhibits M. tuberculosis FBA enzyme; AID 588726; 360,000 compounds, 2.3% hits; inhibition, % at 1 µM; purified M. tuberculosis FBA, fluorescence read-out;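 further: 0% = vehicle and 100% = reference inhibitor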
Rv3671c inh: inhibitors of M. tuberculosis serine protease Rv3671c | P9WHR9 | AID 2606 | 320,000 compounds, 0.048% hits | inhibition, % at 5.96 µM; in the data active means inhibition above about 38%;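 further: extracellular domain of Rv3671c used as enzyme; 0% = enzyme with DMSO and 100% = no enzyme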
Target sequence (P9WHR9 whole entry, looked up, the tested form may be a part): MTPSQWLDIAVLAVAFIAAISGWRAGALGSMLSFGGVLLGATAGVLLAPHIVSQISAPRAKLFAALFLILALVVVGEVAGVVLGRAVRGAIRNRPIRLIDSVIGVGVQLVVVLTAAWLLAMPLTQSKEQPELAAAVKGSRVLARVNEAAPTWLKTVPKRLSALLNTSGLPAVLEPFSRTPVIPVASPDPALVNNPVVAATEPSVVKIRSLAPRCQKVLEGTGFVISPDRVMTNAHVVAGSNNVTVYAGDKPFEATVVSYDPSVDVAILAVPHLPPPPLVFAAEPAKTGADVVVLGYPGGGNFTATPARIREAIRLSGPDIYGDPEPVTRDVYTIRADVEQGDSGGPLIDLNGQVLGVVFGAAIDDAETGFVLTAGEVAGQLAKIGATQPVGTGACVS
UGM FP inh: Mtb UDP-galactopyranose mutase inhibition; 320,000 compounds, 0.06% hits; purified UGM, fluorescence polarization probe displacement; AID 504406; inhibition, % at 10 µM; P9WIQ1; in the data active means inhibition above about 10%, passing the limit was not always enough
Mtb FBA inh conf: confirmation of M. tuberculosis fructose-bisphosphate aldolase inhibitors. 5,600 compounds, 78% hits. shares compounds with Mtb FBA inh. AID 651616. purified M. tuberculosis FBA, fluorescence read-out. inhibition, % at 1 µM;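 further: 0% = vehicle wells and 100% = reference inhibitor wells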
GDH-TPI counter-2: GDH-TPI inhibition counter-screen for FBA inhibitors; shares compounds with Mtb FBA inh; GDH-TPI coupled enzyme counterscreen, fluorescence; inhibition, % at 1 µM; 5,600 compounds, 81% hits; AID 652141; in the data active means inhibition above about 10%
Starred values were filed as active, the others as inactive. Shown are actives, neighbours in structure and some others; about 3.5% of the full set was active somewhere. Unless noted, no stated cut-off is given here; in the data, active means inhibition above about 27%; inactive means the rest.

For COc1ccc2oc(C(=O)OCC(=O)NC(C)(C#N)C3CC3)c(C)c2c1 (configuration not stated) the results were GDH-TPI counter-1 6.5, Mtb FBA inh 30.8*, Rv3671c inh -1.2, UGM FP inh -4.6, Mtb FBA inh conf 21.0 and GDH-TPI counter-2 24.5*.
For N#Cc1nc(-c2ccc([N+](=O)[O-])cc2)oc1N1CCCCC1 the results were GDH-TPI counter-1 2.9, Mtb FBA inh -1.6, Rv3671c inh -6.0 and UGM FP inh -1.0.
Screening O=C(OCc1ccc(Br)cc1F)c1cc2ccccc2oc1=O returned GDH-TPI counter-1 9.7, Mtb FBA inh 66.6*, Rv3671c inh 8.5, UGM FP inh 1.9, Mtb FBA inh conf 191.4* and GDH-TPI counter-2 153.2*.
For Cc1cc(-c2ccccc2)n2nc(C)c(C#N)c2n1 the results were GDH-TPI counter-1 7.3, Mtb FBA inh 27.3*, Rv3671c inh -1.4, UGM FP inh -1.9, Mtb FBA inh conf active and GDH-TPI counter-2 active.
Cc1cc(OCc2nn[nH]n2)c2c(C)c(Cc3ccccc3)c(=O)oc2c1 was read as GDH-TPI counter-1 3.4, Mtb FBA inh 104.8*, Rv3671c inh -6.6, UGM FP inh -0.4, Mtb FBA inh conf 66.1* and GDH-TPI counter-2 58.2*.
Screening CCN1C(=O)[C@H]2[C@H]3CN=C(SC)N3[C@@](C)(C(=O)OC)[C@H]2C1=O returned GDH-TPI counter-1 7.3 and Mtb FBA inh -0.4.
Cc1ccc(-c2cc(C(F)F)nc(S(C)(=O)=O)n2)cc1 was read as GDH-TPI counter-1 19.8, Mtb FBA inh 34.0*, Rv3671c inh -3.1, UGM FP inh 0.8, Mtb FBA inh conf 111.6* and GDH-TPI counter-2 85.7*.
`Cc1c(C)c2ccc(OCC(=O)NCc3ccccn3)cc2oc1=O` gave GDH-TPI counter-1 2.4, Mtb FBA inh 81.1*, Rv3671c inh 2.7, UGM FP inh 0.5, Mtb FBA inh conf active and GDH-TPI counter-2 active.
COc1ccc(/C=N\NC(=O)c2ccc(F)cc2)cc1COc1ccccc1C(N)=O was read as GDH-TPI counter-1 11.3, Mtb FBA inh 1.9, Rv3671c inh -19.3 and UGM FP inh 5.0.
`COc1ccc(CCN2C(=O)NC(NS(=O)(=O)c3ccccc3)(C(F)(F)F)C2=O)cc1OC` (configuration not stated) gave GDH-TPI counter-1 2.2, Mtb FBA inh -0.7, Rv3671c inh -0.9 and UGM FP inh 1.9.
For O=C(NCCc1nnc2ccc(NCCCN3CCOCC3)nn12)c1ccccc1 the results were GDH-TPI counter-1 3.1, Mtb FBA inh 4.1, Rv3671c inh -4.0 and UGM FP inh 1.8.
For CCC(=O)N1c2ccccc2NC2=C(C(=O)CCC2)C1c1ccccc1 (configuration not stated) the results were GDH-TPI counter-1 24.5, Mtb FBA inh 2.6, Rv3671c inh -6.6 and UGM FP inh 1.2.
`CC1(C)CC(=O)c2cc(OCC(=O)N3CCCCCC3)ccc2O1` gave GDH-TPI counter-1 0.0, Mtb FBA inh 46.3*, Rv3671c inh 0.5, UGM FP inh -1.6, Mtb FBA inh conf 88.1* and GDH-TPI counter-2 95.0*.
`Cc1cc(/C=C(\C#N)C(=O)OCC(=O)N(C)c2c(N)n(Cc3ccccc3)c(=O)[nH]c2=O)c(C)n1CC(C)C` gave GDH-TPI counter-1 20.5 and Mtb FBA inh -4.0.
For CC1(C(=O)Nc2nc3ccccc3s2)CC1(Br)Br (configuration not stated) the results were GDH-TPI counter-1 0.7, Mtb FBA inh 0.5 and UGM FP inh -0.9.
CCOC(=O)Cc1cc(-c2ccc(OC)cc2)nc2ccc3ccccc3c12 was read as GDH-TPI counter-1 3.3, Mtb FBA inh 35.3*, Rv3671c inh -22.2, UGM FP inh -2.5, Mtb FBA inh conf 110.4* and GDH-TPI counter-2 89.4*.
CC1=CC(c2ccccc2)n2nc(NC(=O)CCC(=O)O)nc2N1 (configuration not stated) was read as GDH-TPI counter-1 27.5, Mtb FBA inh 80.9*, Rv3671c inh -4.3, UGM FP inh -4.1, Mtb FBA inh conf -3.6 and GDH-TPI counter-2 -5.2.
`COc1ccc(C(=O)Oc2ccc3ccc(=O)oc3c2)cc1` gave GDH-TPI counter-1 0.0, Mtb FBA inh 8.9, Rv3671c inh 0.7 and UGM FP inh -1.7.
For COc1ccc2c(COC(=O)[C@H](C)NS(=O)(=O)c3ccccc3F)cc(=O)oc2c1 the results were GDH-TPI counter-1 20.3, Mtb FBA inh 109.0*, Rv3671c inh -2.6, UGM FP inh -0.7, Mtb FBA inh conf active and GDH-TPI counter-2 152.9*.
Screening O=C(COC(=O)Cc1ccc(S(=O)(=O)N2CCOCC2)s1)Nc1ccc(OC(F)F)cc1 returned GDH-TPI counter-1 9.9, Mtb FBA inh 2.3, Rv3671c inh -8.6 and UGM FP inh 0.9.
Screening Cc1cc(C)n(CCNC(=O)[C@H]2O[C@@H](n3ccc(=O)[nH]c3=O)[C@H](O)[C@@H]2O)n1 returned Mtb FBA inh 1.6.
For COc1ccc(OC)c2c1C(=O)CC2C (configuration not stated) the results were GDH-TPI counter-1 15.9, Mtb FBA inh 48.0*, Mtb FBA inh conf 14.9 and GDH-TPI counter-2 6.8.
For O=C1C(=O)N(Cc2cccnc2)C(c2cccc([N+](=O)[O-])c2)/C1=C(\O)c1ccc2c(c1)OCCO2 (configuration not stated) the results were GDH-TPI counter-1 20.2, Mtb FBA inh -2.9, Rv3671c inh 0.5 and UGM FP inh 0.8.
Screening O=C(O)c1cc(-c2c[nH]c3ccccc23)nc2cc3ccccc3cc12 returned GDH-TPI counter-1 16.9, Mtb FBA inh 55.2*, Rv3671c inh 5.0, UGM FP inh 0.7, Mtb FBA inh conf 75.5* and GDH-TPI counter-2 75.0*.
CC(=O)NCCOc1nc(N2CCCCC2)nc(N2CCCCC2)n1 was read as GDH-TPI counter-1 -2.4, Mtb FBA inh 0.2, Rv3671c inh -7.2 and UGM FP inh 1.4.
Screening COCCn1cc(C(=O)N2CCN(C)CC2)c2c3ccccc3n(C)c2c1=O returned GDH-TPI counter-1 0.6, Mtb FBA inh 42.3*, Rv3671c inh 0.6, UGM FP inh 3.7, Mtb FBA inh conf 106.4* and GDH-TPI counter-2 62.1*.
CCCCCCN1C[C@H](n2cc(C3CC3)nn2)[C@@H](O)C[C@@H]1c1ccc(Cl)cc1 was read as GDH-TPI counter-1 7.1 and Mtb FBA inh -1.3.
Screening CCCn1c(-c2ccc(OC)cc2)nc2c(=O)n(C)c(=O)[nH]c21 returned GDH-TPI counter-1 -1.7, Mtb FBA inh 70.7*, Rv3671c inh 3.7, UGM FP inh 0.6, Mtb FBA inh conf 1.4 and GDH-TPI counter-2 -9.3.
CCOC(=O)COc1ccc2c(c1)C(=O)CC1(CCN(C(C)=O)CC1)O2 was read as GDH-TPI counter-1 12.4, Mtb FBA inh 57.2*, Rv3671c inh -2.6, UGM FP inh 2.3, Mtb FBA inh conf active and GDH-TPI counter-2 active.
`O=S(=O)(c1ccccc1)n1ccc(-c2cnc(-c3ccccc3)s2)n1` gave GDH-TPI counter-1 5.2, Mtb FBA inh 2.0, Rv3671c inh -5.0 and UGM FP inh -4.3.
O=C(c1cc(Cl)ccc1OCc1ccccc1)N1CCOCC1 was read as GDH-TPI counter-1 -1.7, Mtb FBA inh -1.9, Rv3671c inh -3.3 and UGM FP inh -0.4.

From PubChem BioAssay
